{"source": "PubChem BioAssay (NCATS)", "note": "Records with an inconclusive call do not appear. Calls of active or inactive are those of the source. Calls follow the shape of the dose curve; as a rule, active = well fitted cell-killing curve with a large enough effect; inconclusive = small, poorly fitted or top-dose-only effect; inactive = flat fitted curve, though single readings scatter. Potency is read from the fitted curve at half-maximal effect."}
{"test": "qHTS of pediatric cancer cell lines to identify multiple opportunities for drug repurposing: Primary screen for RD cells (AID 1347104); also: nearly all actives have a fitted effect of over 55% in size;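 as to activity change, negative = cytotoxic: plate controls were DMSO for no effect and bortezomib for full effect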", "details": "RD rhabdomyosarcoma viability, CellTiter-Glo luminescence, 48 h; series mostly up to 46 µM; activity change, negative = cytotoxic: at the top concentration", "from_the_text": "Drug repurposing or repositioning has been offered as a strategy for drug development in oncology programs. This approach has special potential for childhood cancers and other rare or orphan diseases, where the expected return on new drug development has been a disincentive to pharmaceuticals. […] In this project we exploit the poly-pharmacology of drugs to discover new indications via phenotypic screening of a panel of 19 well-characterized cell lines derived from solid tumors seen in children and adolescents. The goal is to identify approved drugs with previously unrecognized anticancer properties that has the potential to reveal new mechanisms and biological processes involved in carcinogenesis or drug resistance. We employed a titration-based paradigm (quantitative high-throughput screening or qHTS), where all compounds were tested at multiple concentrations for their effect on cell viability. Concentration-response curves (CRCs) were derived directly from the primary screen, and both potency and efficacy values were used to identify compounds with robust bioactivity profiles. We screened the NIH Chemical Genomics Center (NCGC) Pharmaceutical Collection (NPC) and Mechanism Interrogation Plate (MIPE) small molecule collections of approved and investigational compounds against these cell lines; and measured metabolically active cells after 48 hours of compound treatment as a proxy for cell viability. […] Assay Submitter: Nathalia J. Martinez, National Center for Advancing Translational Sciences, National Institutes of Health, Rockville, MD, USA; email: natalia.martinez@nih.gov Shen, M et al. Quantitative high-throughput phenotypic screening of pediatric cancer cell lines identifies multiple opportunities for drug repurposing. Oncotarget 2017 Dec 19;9(4):4758-4772. PMID 29435139.\nThe cells were obtained from University of North Carolina (UNC), Pediatric Preclinical Testing Program (PPT), and Coriell Institute (CI). qHTS cell viability assay: Cells were assayed in growth media at a density of 500-1,000 cells/well. Five microliters of cells were dispensed into 1,536-well, white, solid-bottom, TC-treated plates (Greiner Bio One) using a multidrop dispenser and incubated at 37 degrees C, 5% CO2, under a humidified atmosphere for 5 hours. Twenty-three nanoliters of compounds and controls (neutral control DMSO or positive control bortezomib at final concentration of 2.3 µM) were subsequently transferred by Kalypsys pintool. For primary screens, the MIPE collection was tested at 11-point dilutions (final concentrations range from 0.78 nM to 46 µM) and the NPC collection at 8-point dilutions (final concentrations range from 0.59 nM to 46 µM). Compounds tested in follow-up screens were assayed at 11-point dilutions. Cells were incubated for 48 hours, followed by addition of 3 µL of CellTiter-Glo (Promega). After a 15 min incubation at room temperature, samples were analyzed for luminescence intensity using a ViewLux High-throughput CCD imager equipped with clear filters."}
{"compound": "CC(=O)OCC(=O)Nc1cc(C#N)cc(NC(=O)COC(C)=O)c1Cl", "activity change, negative = cytotoxic": "8.66% (inactive)"}
{"compound": "CCCCC/C=C\\C/C=C\\CCCCCCCC(=O)NC(C)c1ccccc1", "note": "(stereo not given)", "activity change, negative = cytotoxic": "-5.02% (inactive)"}
{"compound": "CC1CC(=O)NN=C1c1ccc(NCC(C)(C)NCC(O)COc2cc(Cl)ccc2C#N)cc1", "note": "(stereo not given)", "activity change, negative = cytotoxic": "-3.48% (inactive)"}
{"compound": "CC(C(=O)O)c1ccc(/C=C2\\CCCCC2=O)cc1", "note": "(stereo not given)", "activity change, negative = cytotoxic": "13.5% (inactive)"}
{"compound": "O=C1Cc2cc(Cl)ccc2N1", "activity change, negative = cytotoxic": "13.9% (inactive)"}
{"compound": "O=C(O)C(=O)Nc1cccc(-c2nn[nH]n2)c1", "activity change, negative = cytotoxic": "19.8% (inactive)"}
{"compound": "CC(=O)c1ccc(O)c(C(N)=O)c1", "activity change, negative = cytotoxic": "15.9% (inactive)"}
{"compound": "CCCCCCCCCCCC[N+](C)(C)Cc1ccccc1", "Potency": "9.44 µM (active)"}
{"compound": "N#CC1(c2ccc(F)cc2)CCC(=O)CC1", "activity change, negative = cytotoxic": "9.96% (inactive)"}
{"compound": "C1=CC2C3C=CC(C3)C2C1", "note": "(stereo not given)", "activity change, negative = cytotoxic": "15.9% [at 92.7 µM] (inactive)"}
{"compound": "CC(C)CCCC(C)NCCC(C)C", "note": "(stereo not given)", "activity change, negative = cytotoxic": "-8.32% (inactive)"}
{"compound": "Cc1cc(C(C)(C)C)c(O)c(C(C)(C)C)c1", "activity change, negative = cytotoxic": "10.9% (inactive)"}
{"compound": "CN(C(=O)C(Cl)Cl)c1ccc(OC(=O)c2ccco2)cc1", "activity change, negative = cytotoxic": "-6.09% (inactive)"}
{"compound": "CC(COc1ccccc1)NN", "note": "(stereo not given)", "activity change, negative = cytotoxic": "4% (inactive)"}
{"compound": "CNC(=O)c1c(I)c(NC(C)=O)c(I)c(C(=O)O)c1I", "activity change, negative = cytotoxic": "10.5% (inactive)"}
{"compound": "Nc1ccc(O)cc1", "activity change, negative = cytotoxic": "-3.15% (inactive)"}
{"compound": "CCOC(=O)C(=O)c1csc(NC=O)n1", "activity change, negative = cytotoxic": "14.3% (inactive)"}
{"compound": "CCC(C(=O)NC(=O)NC(C)=O)c1ccccc1", "note": "(stereo not given)", "activity change, negative = cytotoxic": "-3.4% (inactive)"}
{"compound": "Cc1cccc(OCC(O)CNC(C)(C)C)c1C", "note": "(stereo not given)", "activity change, negative = cytotoxic": "-8.79% (inactive)"}
{"compound": "CCN(CC)C(=O)C1CN2CCc3cc(OC)c(OC)cc3C2CC1OC(C)=O", "note": "(stereo not given)", "activity change, negative = cytotoxic": "8.72% (inactive)"}
{"compound": "O=C(O)CCCC[C@@H]1SC[C@@H]2NC(=O)N[C@@H]21", "activity change, negative = cytotoxic": "14.4% (inactive)"}
{"compound": "CN1CC[C@H](c2c(O)cc(O)c3c(=O)cc(-c4ccccc4Cl)oc23)[C@H](O)C1", "Potency": "0.596 µM (active)"}
{"compound": "C#Cc1ccc(-c2ccccc2F)cc1", "activity change, negative = cytotoxic": "10.4% (inactive)"}
{"compound": "CC(=O)[C@H]1CC[C@H]2[C@@H]3C=CC4=CC(=O)CC[C@@]4(C)[C@@H]3CC[C@]12C", "activity change, negative = cytotoxic": "-18.7% (inactive)"}
{"compound": "CC(=O)/C=C/C=C1/C2CCC(C2)C1(C)C", "note": "(stereo not given)", "activity change, negative = cytotoxic": "3.95% (inactive)"}
{"compound": "CCN(CC)CC(=O)Nc1c(C)cccc1C(=O)OC", "activity change, negative = cytotoxic": "-2.07% (inactive)"}
{"compound": "Cc1ccccc1N1CCN(CCc2nnc3n2CCCC3)CC1", "activity change, negative = cytotoxic": "2.79% (inactive)"}
{"compound": "CCOC(=O)Cn1cccc1-c1nc(-c2ccc(OC)cc2)c(-c2ccc(OC)cc2)s1", "activity change, negative = cytotoxic": "-3.76% (inactive)"}
{"compound": "CNC(=O)c1cnn(-c2nc(N)c3ncn([C@@H]4O[C@H](CO)[C@@H](O)[C@H]4O)c3n2)c1", "activity change, negative = cytotoxic": "-2.91% (inactive)"}
{"compound": "COC(=O)c1cc(Cl)c(NC(C)=O)cc1OC", "activity change, negative = cytotoxic": "14.2% (inactive)"}
{"compound": "c1ccc(C(O[C@H]2CCCN(CCc3ccc4c(c3)OCO4)C2)c2ccccc2)cc1", "activity change, negative = cytotoxic": "-22.9% (inactive)"}
{"compound": "CC(C)(C)C(=O)OCOC(=O)C1N2C(=O)CC2S(=O)(=O)C1(C)C", "note": "(stereo not given)", "activity change, negative = cytotoxic": "17.2% (inactive)"}
{"compound": "C=CC[N+]1([C@H]2C[C@H]3[C@@H]4CC[C@H]5C[C@H](OC(C)=O)[C@@H](N6CCCCC6)C[C@]5(C)[C@H]4CC[C@]3(C)[C@H]2OC(=O)CC)CCCCC1", "activity change, negative = cytotoxic": "2.05% (inactive)"}
{"compound": "CCCCN(CCCC)C(C(N)=O)c1ccc(OC)cc1", "note": "(stereo not given)", "activity change, negative = cytotoxic": "7.55% (inactive)"}
{"compound": "CCN(CC)CCN", "activity change, negative = cytotoxic": "-0.609% (inactive)"}
{"compound": "CN1CCC(=C2c3ccccc3CCc3cccnc32)CC1", "activity change, negative = cytotoxic": "0.334% (inactive)"}
{"compound": "CC(C)C(=O)OCc1cccc(OC(=O)[C@@H]2N3C(=O)[C@@H](NC(=O)Cc4ccccc4)[C@H]3SC2(C)C)c1", "activity change, negative = cytotoxic": "5.13% (inactive)"}
{"compound": "Oc1ccccc1-c1nnco1", "activity change, negative = cytotoxic": "9.85% (inactive)"}
{"compound": "CCCC(=O)O[C@]1(C(=O)COC(=O)CC)CC[C@H]2[C@@H]3CCC4=CC(=O)CC[C@]4(C)[C@H]3[C@@H](O)C[C@@]21C", "activity change, negative = cytotoxic": "5.25% [at 16.1 µM] (inactive)"}
{"compound": "CC(=O)c1cc2ccccc2s1", "activity change, negative = cytotoxic": "13.7% (inactive)"}
